Experimental findings from PubChem BioAssay (NCATS) are described below.

Results filed as inconclusive are left out. Calls of active or inactive are those of the source. The call rests on the fitted dose curve; in most records, active means well fitted inhibition curve with a large enough effect; inconclusive means small, poorly fitted or top-dose-only effect; inactive means flat fitted curve, though single readings scatter.

Common to all, as to experiment: qHTS profiling for inhibitors of Plasmodium falciparum proliferation (AID 504749); further: nearly all actives have a fitted effect of over 60% in size
Settings in all cases: P. falciparum in erythrocytes, SYBR Green DNA, 72 h; series mostly up to 28.7 µM
Background: Quantitative high-throughput screening tests each substance at several concentrations.

Test [1] relates to ATS189. A digest of the protocol:
(§1)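 P. falciparum-infected erythrocytes (0.3% parasitemia, 2.5% hematocrit final) were exposed to compounds for 72 h at 37 C in 5% CO2, then lysed with SYBR Green buffer overnight at room temperature; parasite DNA fluorescence was normalized to artemisinin and DMSO controls.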

For test [2], the system named is ATS95. A digest of the protocol:
as §1

In test [3] the test system is C2A. A digest of the protocol: as §1
The subject of test [4] is CP185. A digest of the protocol: as §1
Test [5] has as its system CP191. A digest of the protocol:
as §1

Test [6] relates to CP192. A digest of the protocol: as §1
Test [7] concerns CP194. The method in brief: as §1
The test system of test [8] is CP201. The method in brief: as §1
The subject of test [9] is CP203. A digest of the protocol:
as §1

The subject of test [10] is CP211. A digest of the protocol:
as §1

Test [11] deals with CP215. The method in brief: as §1
Test [12] deals with CP217. A digest of the protocol: as §1
The subject of test [13] is CP237. The method in brief:
as §1

Test [14] deals with CP238. The method in brief:
as §1

For test [15], the system named is CP247. A digest of the protocol:
as §1

Test [16] deals with CP250. A digest of the protocol: as §1
For test [17], the system named is CP252. A digest of the protocol:
as §1

For test [18], the system named is CP256. The method in brief:
as §1

For test [19], the system named is CP260. A digest of the protocol: as §1
The test system of test [20] is CP262. A digest of the protocol: as §1
Potency means the concentration at half of the fitted maximal effect.

Consider `COP(=O)(OC)OC(c1ccc(Cl)cc1)P(=O)(OC)OC` (stereo not given), for which the Potency entry in [1], in test [2], in [3], in test [4], in [5] and in test [6] was “inactive” throughout. Moreover, the Potency entry in test [7], in test [8], in test [9], in test [10], in test [11] and in test [12] was “inactive” throughout. The Potency result in test [13], in test [14], in test [15], in test [16], in test [17] and in [18] was “inactive” throughout. For the same molecule, the Potency result in test [19] and in test [20] was “inactive” throughout.
With `CCCCCCCCNC(C)C(O)c1ccc(SC(C)C)cc1` (stereo not given), the Potency is 631 nM (active) in [1]; 1260 nM (active) in test [2]; 891 nM (active) in [3]; 891 nM (active) in [4]; 794 nM (active) in test [5]; 2130 nM (active) in [6]. The Potency in test [7] is 1900 nM (active); in test [8] it was 3790 nM (active); in [9], 1690 nM (active); in test [10] it was 3380 nM (active); in test [11], 1690 nM (active); in [12], 708 nM (active). Further, the Potency in [13] was 794 nM (active); in test [14] it was 794 nM (active); in [15], 891 nM (active); in [16], 891 nM (active); in [17], 794 nM (active); in test [18], 1000 nM (active). The Potency in test [19] was 355 nM (active); in test [20] it was 2130 nM (active).
On to `FC(F)(F)C(F)(F)C(F)(F)C(F)(F)C(F)(F)C(F)(F)C(F)(F)C(F)(F)Br`, for which the Potency entry in test [1], in test [2], in test [3], in test [4], in test [5] and in test [6] was “inactive” each time. Besides, the Potency result in test [7], in test [8], in test [9], in [10], in test [11] and in test [12] was “inactive” throughout. Moreover, the Potency entry in test [13], in [14], in [15], in test [16], in [17] and in test [18] was “inactive” in each case. Also, the Potency entry in test [19] and in [20] was “inactive” in each case.
With `CC(=O)OC[C@H]1O[C@@H](n2ncc(=O)[nH]c2=O)[C@H](OC(C)=O)[C@@H]1OC(C)=O`, the Potency result in test [1], in test [2], in test [3], in test [4], in test [5] and in test [6] was “inactive” in each case. Besides, the Potency entry in [7], in test [8], in [9], in test [10], in test [11] and in test [12] was “inactive” throughout. The Potency result in test [13], in test [14], in [15], in [16], in test [17] and in test [18] was “inactive” in each case. Moreover, the Potency entry in [19] and in test [20] was “inactive” throughout.
As to `NS(=O)(=O)Cc1noc2ccccc12`, the Potency result in test [1], in [2], in test [3], in test [4], in [5] and in test [6] was “inactive” in each case. The Potency entry in test [7], in test [8], in test [9], in [10], in test [11] and in test [12] was “inactive” throughout. The Potency entry in [13], in [14], in test [15], in [16], in [17] and in [18] was “inactive” each time. In addition, the Potency result in test [19] and in test [20] was “inactive” in each case.
As for `CCc1oc2ccccc2c1C(=O)c1cc(I)c(O)c(I)c1`, the Potency result in test [1], in [2], in test [3], in test [4], in [5] and in test [6] was “inactive” throughout. The Potency result in [7], in test [8], in test [9], in test [10], in [11] and in test [12] was “inactive” each time. Also, the Potency entry in test [13], in test [14], in test [15], in test [16], in [17] and in test [18] was “inactive” in each case. In addition, the Potency result in test [19] and in [20] was “inactive” each time.
As for `CCN(CC)CCNC(=O)c1cc(Br)c(N)cc1OC`, the Potency result in test [1], in [2], in [3], in test [4], in test [5] and in test [6] was “inactive” throughout. Moreover, the Potency result in test [7], in test [8], in test [9], in test [10], in [11] and in test [12] was “inactive” each time. The Potency entry in [13], in [14], in test [15], in test [16], in test [17] and in test [18] was “inactive” throughout. Also, the Potency entry in test [19] and in test [20] was “inactive” throughout.
For `CCOC(=O)[C@H](CCc1ccccc1)N[C@@H](C)C(=O)N1[C@H](C(=O)O)C[C@H]2CCCC[C@@H]21`, the Potency entry in [1], in test [2], in [3], in [4], in test [5] and in [6] was “inactive” throughout. In addition, the Potency result in test [7], in [8], in [9], in test [10], in test [11] and in test [12] was “inactive” throughout. The Potency result in test [13], in test [14], in [15], in [16], in test [17] and in test [18] was “inactive” each time. Also, the Potency entry in test [19] and in test [20] was “inactive” throughout.
For the molecule `Cc1ccccc1OCC(O)CO` (stereo not given), the Potency entry in test [1], in test [2], in [3], in test [4], in [5] and in [6] was “inactive” throughout. Moreover, the Potency entry in test [7], in test [8], in test [9], in test [10], in [11] and in test [12] was “inactive” in each case. The Potency result in [13], in [14], in test [15], in [16], in test [17] and in test [18] was “inactive” throughout. The Potency result in [19] and in [20] was “inactive” in each case.
Consider `O=C(O)C(Cc1cc(I)c(O)c(I)c1)c1ccccc1` (stereo not given), for which the Potency result in [1], in [2], in [3], in test [4], in test [5] and in test [6] was “inactive” throughout. The Potency entry in [7], in [8], in test [9], in test [10], in test [11] and in [12] was “inactive” throughout. Further, the Potency entry in test [13], in test [14], in [15], in test [16], in test [17] and in [18] was “inactive” in each case. The Potency entry in test [19] and in [20] was “inactive” each time.
As for `OC[C@H]1O[C@@H]2O[C@H]3[C@H](O)[C@@H](O)[C@@H](O[C@H]4[C@H](O)[C@@H](O)[C@@H](O[C@H]5[C@H](O)[C@@H](O)[C@@H](O[C@H]6[C@H](O)[C@@H](O)[C@@H](O[C@H]7[C@H](O)[C@@H](O)[C@@H](O[C@H]8[C@H](O)[C@@H](O)[C@@H](O[C@H]1[C@H](O)[C@H]2O)O[C@@H]8CO)O[C@@H]7CO)O[C@@H]6CO)O[C@@H]5CO)O[C@@H]4CO)O[C@@H]3CO`, the Potency result in test [1], in test [2], in test [3], in test [4], in test [5] and in test [6] was “inactive” throughout. The Potency result in [7], in test [8], in test [9], in [10], in test [11] and in test [12] was “inactive” each time. In addition, the Potency entry in test [13], in test [14], in test [15], in test [16], in test [17] and in test [18] was “inactive” throughout. Besides, the Potency result in test [19] and in test [20] was “inactive” throughout.
In the case of `CC(=O)Oc1ccc(C)cc1`, the Potency entry in [1], in test [2], in test [3], in test [4], in test [5] and in [6] was “inactive” each time. Moreover, the Potency entry in test [7], in test [8], in [9], in test [10], in [11] and in test [12] was “inactive” throughout. The Potency entry in test [13], in test [14], in test [15], in test [16], in test [17] and in [18] was “inactive” in each case. Further, the Potency result in test [19] and in test [20] was “inactive” throughout.
For `O[C@@H](c1cc(C(F)(F)F)nc2c(C(F)(F)F)cccc12)[C@H]1CCCCN1`, the Potency is 28.2 nM (active) in [1]; 28.2 nM (active) in test [2]; 70.8 nM (active) in [3]; 79.4 nM (active) in test [4]; 50.1 nM (active) in [5]; 120 nM (active) in test [6]. In addition, the Potency in [7] was 213 nM (active); in test [8], 379 nM (active); in [9] it was 84.9 nM (active); in [10], 213 nM (active); in test [11], 95.3 nM (active); in test [12], 39.8 nM (active). Moreover, the Potency in test [13] is 25.1 nM (active); in test [14], 44.7 nM (active); in test [15] it was 70.8 nM (active); in test [16], 63.1 nM (active); in test [17], 31.6 nM (active); in test [18] it was 63.1 nM (active). Moreover, the Potency in test [19] is 31.6 nM (active); in test [20] it was 190 nM (active).
